{"source": "PubChem BioAssay (NCATS)", "note": "Records with an inconclusive call do not appear. Active and inactive are the calls of the source. Calls come from the whole dose curve; as a rule, active = well fitted cell-killing curve with a large enough effect; inconclusive = small, poorly fitted or top-dose-only effect; inactive = flat fitted curve, though single readings scatter. Bridge positions count the residues as written; N and C are the ends. Square brackets hold non-standard residues; d marks the D form. Side chains are listed from the residue outwards. Peptide text beside a SMILES is read from it. * marks the point of attachment. ξ: configuration not given here. Phg(4-OMe) = COc1ccc([C@H](N)C(=O)O)cc1; d(aIle) = CC[C@H](C)[C@@H](N)C(=O)O; d(aThr) = C[C@@H](O)[C@@H](N)C(=O)O; NMeF = CN[C@@H](Cc1ccccc1)C(=O)O; Isobutyryl = CC(C)C(=O)*; Hexanoyl = CCCCCC(=O)*; ξL = CC(C)CC(N)C(=O)O", "data": [{"assay": "Vero-766 cells viability qHTS against the NCATS CANVASS Library: Counterscreen for Zika virus inhibition assay (AID 1347394); note: nearly all actives have a fitted effect of over 60% in size; note: potency is the fitted concentration of half-maximal effect; for activity change, negative = cytotoxic: % is set by controls: 0 for no effect and ±100 for the full control effect", "conditions": "Vero 766 viability, CellTiter-Glo luminescence, 72 h; series mostly up to 46.1 µM; activity change, negative = cytotoxic: at the top concentration", "source_text": "Natural products and their derivatives continue to be wellsprings of nascent therapeutic potential. However, many laboratories have limited resources for biological evaluation, leaving their previously isolated or synthesized compounds largely or completely untested. To address this issue, the Canvass library of natural products was assembled (https://tripod.nih.gov/canvass), in collaboration with academic and industry researchers, for quantitative high-throughput screening (qHTS) across a diverse set of cell-based and biochemical assays. The pure (>85% purity by liquid chromatography/mass spectrometry [LC/MS]) Canvass library of 346 natural products were submitted by 45 academic laboratories and companies around the world. We collected pure natural products to circumvent deconvolution and structure elucidation due to time and resource limitations. The library was formatted into 1536-well plates and evaluated in 50 qHTS (in an 11-pnt concentration series) bioassays with broad scope of disease-relevant mechanisms. The resulting data set from 50 different assays was then systematically analyzed to identify overall trends and specific natural products with interesting biological activities. Reported herein are the results of each individual qHTS and their corresponding assay protocol. The vero cell viability assay was performed in the absence of Zika virus utilizing Cell Titer Glo to eliminate toxic compounds. A decrease in the luminescence signal is caused by cytotoxic compounds. National Center for Advancing Translational Sciences (NCATS), Rockville, MD National Institute of Health (NIH), Bethesda, Maryland\nZika-counterscreen assay protocol: 1. In a white-solid bottom, 1536-well tissue culture plate (Corning 7494), 3 uL of Vero 766 cells derived (African Green Monkey) were dispensed into columns 1, 2, and 5 - 48 using a Multidrop Combi (Thermo Fisher Scientific) at a final concentration of 1000 cells / well. Media only was dispensed in columns 3 and 4 to be used as a control (100% inhibition). 2. The assay plates were incubated overnight at 37C, 5% CO2, 95% humidity to acclimate and attach. 3. […] of compounds (in DMSO; columns 5-48) were pin transferred into the assay plates using the Kalypsis pin tool (Wako USA) equipped with a 1536-well pin heads. This yields a final concentration range of 0.001 - 77 uM. The assay plates were sealed with breathable film. 4. The assay plates were incubated for 72 hours at 37C, 5% CO2, 95% humidity. 5. After incubation, the seals were removed by Xpeel Automated Plate Seal Remover (Brooks Life Sciences) and 2.5 uL of CellTiter Glo reagent (Promega) was dispensed into the wells (columns 1 - 48, rows 1 - 32). 6. Luminescence signal was obtained via the ViewLux plate reader (Perkin Elmer) using the clear emission filter and 1x binning, 2 seconds exposure settings.", "values": [{"smiles": "O=Cc1ccc2n1C[C@]1(OC2)O[C@H](CO)[C@@H](O)[C@@H]1O", "activity change, negative = cytotoxic": "-15.1% (inactive)"}, {"smiles": "COC(=O)c1cc2cc3c(c(O)c2c(=O)o1)OC1(CC3)CC2=C(O1)C(=O)c1c(O)c(OC)cc(OC)c1C2=O", "note": "(stereo not given)", "Potency": "26.3 µM (active)"}, {"smiles": "COc1cc2c(cc1OC)[C@@H](c1ccc3c(c1)OCO3)C(C)C(C)C2=O", "note": "(stereo not given in full)", "activity change, negative = cytotoxic": "-14.7% (inactive)"}, {"smiles": "CC[C@@H]1C[C@@]2(CC)OC(=O)[C@@]3(CC)[C@H](CC)[C@@H]1[C@@H]23", "activity change, negative = cytotoxic": "2.57% (inactive)"}, {"smiles": "CC(C)C[C@@H]1c2c(O)c(C=O)c(O)c(C=O)c2O[C@]2(C)C=C[C@@H](C(C)C)C[C@H]12", "activity change, negative = cytotoxic": "-10.2% (inactive)"}, {"smiles": "C=C[C@](Cl)(CBr)CCC=C(C)C", "activity change, negative = cytotoxic": "2.21% (inactive)"}, {"smiles": "CN1C(=O)C(=O)N2C(=C[C@]3(c4c[nH]c5ccccc45)c4ccccc4N[C@H]23)C1=O", "activity change, negative = cytotoxic": "-9.97% (inactive)"}, {"smiles": "C=CC(CCCCC)C1C(=O)NC(=O)C1C(=O)C1C2C(C)CC(C(=O)O)CC2CC1(O)C(=O)/C=C/C", "note": "(stereo not given)", "activity change, negative = cytotoxic": "-26.5% (inactive)"}, {"smiles": "O=c1cc(-c2ccc(O)cc2)oc2cc(O)c([C@@H]3OC(CO)[C@H](O)[C@@H](O)[C@H]3O)c(O)c12", "note": "(stereo not given in full)", "activity change, negative = cytotoxic": "7% (inactive)"}, {"smiles": "CCC(=O)N[C@@H](C[C@H](C)C(Cl)(Cl)Cl)C(=O)N1C(=O)C=C(OC)[C@@H]1CC(C)C", "activity change, negative = cytotoxic": "-11.2% (inactive)"}, {"smiles": "CC(C)=CCC/C(C)=C/Cc1cc([C@@H]2CC(=O)c3c(cc(O)c(CC=C(C)C)c3O)O2)ccc1O", "activity change, negative = cytotoxic": "-14.1% (inactive)"}, {"smiles": "COC(=O)[C@]1([C@H]2CCC(=O)O2)CC(=O)c2c(O)cc(C)cc2O1", "activity change, negative = cytotoxic": "-8.93% (inactive)"}, {"smiles": "CC(C)=CCCC(C)(O)[C@H]1CC=C(C)C(O)C1", "note": "(stereo not given in full)", "activity change, negative = cytotoxic": "-5.92% (inactive)"}, {"smiles": "C=C1CC[C@@H](Br)C(C)(C)[C@]12CC=C(C)C(=O)C2", "activity change, negative = cytotoxic": "-11.9% (inactive)"}, {"smiles": "CCCCCC(=O)N[C@@H](CC(C)C)C(=O)N[C@H](C=O)CCC(=O)O", "note": "(Hexanoyl-Leu-Glu-aldehyde)", "activity change, negative = cytotoxic": "12.9% (inactive)"}, {"smiles": "C/C(=C\\CC[C@@H](C)[C@H]1CC[C@]2(C)C3=CCC4C(C)(C)[C@@H](O)C[C@@H](O)[C@]4(C)C3[C@H](O)C[C@@]12C)CO", "note": "(stereo not given in full)", "Potency": "33.1 µM (active)"}, {"smiles": "COC12OC1(C13OC1(OC)C(=O)c1cc4cc(C)oc(=O)c4c(O)c1C3O)C(O)c1c(cc3cc(C)oc(=O)c3c1O)C2=O", "note": "(stereo not given)", "Potency": "23.4 µM (active)"}, {"smiles": "C[C@@H]1CC[C@]2(C(=O)O)CC[C@]3(C)C(=C2[C@H]1C)CC[C@@H]1[C@@]2(C)CC[C@H](O)C(C)(C)[C@@H]2CC[C@]13C", "Potency": "18.6 µM (active)"}, {"smiles": "C=C[C@]1(C)CC[C@@H]([C@H](C)C(=O)CC=C(C)C)O1", "activity change, negative = cytotoxic": "-24.6% (inactive)"}, {"smiles": "C/C1=C/[C@@H](C)[C@H](O)[C@@H](O)/C=C/CC/C=C/C(=O)O[C@@H]1[C@H](C)C(=O)CCCC1CC(=O)NC(=O)C1", "activity change, negative = cytotoxic": "-19.9% (inactive)"}, {"smiles": "CC[C@H](C)[C@H]1NC(=O)[C@@H](NC(=O)C(C)C)[C@@H](C)OC(=O)[C@H](COC(=O)CNC(C)=O)NC(=O)[C@@H]([C@@H](C)O)NC(=O)[C@H](Cc2ccccc2)N(C)C(=O)[C@H](c2ccc(OC)cc2)NC1=O", "note": "(Isobutyryl-T[d(aIle)][Phg(4-OMe)][NMeF][d(aThr)]S([Gly-Ac]); ester 1-C)", "activity change, negative = cytotoxic": "-26.9% (inactive)"}, {"smiles": "COC(=O)C1=C[C@]23C[C@@H](C)CC[C@@H]2[C@@]2(C)CC[C@@H](C(C)C)[C@@](O)(O3)[C@@H]12", "activity change, negative = cytotoxic": "-31.1% (inactive)"}, {"smiles": "CC[C@@H](C)[C@H]1NC(=O)C(CC(C)C)NC(=O)[C@@H](CC(C)C)NC(=O)[C@H](Cc2c[nH]c3ccccc23)NC(=O)CNC(=O)[C@@H](CC(N)=O)NC1=O", "note": "(stereo partly drawn) (cyclo(GW[dL][ξL][dI][dN]))", "activity change, negative = cytotoxic": "-7.1% (inactive)"}, {"smiles": "O=Cc1ccc2n1C[C@]1(C[C@H](O)[C@@H](CO)O1)OC2", "activity change, negative = cytotoxic": "-3.11% (inactive)"}, {"smiles": "COc1cc(/C=C/C(=O)OC[C@@H](Cc2ccc(O)c(OC)c2)[C@@H](COC(=O)/C=C/c2ccc(O)c(OC)c2)Cc2ccc(O)c(OC)c2)ccc1O", "Potency": "7.41 µM (active)"}, {"smiles": "C[C@H](CCC(O)C(C)(O)CO)[C@@]1(O)CC[C@@]2(C)C3=C(CC[C@@]21C)[C@@]1(C)CCC(OC(=O)CCC(=O)O)C(C)(C)[C@@H]1CC3", "note": "(stereo not given in full)", "Potency": "29.5 µM (active)"}, {"smiles": "C=C[C@@]1(C)CC[C@@H]([C@H](C)C(=O)/C=C/C(C)(C)O)O1", "activity change, negative = cytotoxic": "-8.55% (inactive)"}, {"smiles": "O=C1CC(c2ccc(O)cc2)Oc2ccccc21", "note": "(stereo not given)", "activity change, negative = cytotoxic": "-1.5% (inactive)"}, {"smiles": "C/C(=C\\[C@@H](C)CC/C=C/CC/C=C/C(=O)O)[C@H](O)[C@H](C)C(=O)CCCC1CC(=O)NC(=O)C1", "activity change, negative = cytotoxic": "1.95% (inactive)"}, {"smiles": "C/C(=C\\[C@H](C)C(=O)CCCC1CC(=O)NC(=O)C1)[C@@H]1OC(=O)/C=C/CC/C=C/[C@H](O)[C@@H](O)[C@@H]1C", "activity change, negative = cytotoxic": "-15.1% (inactive)"}, {"smiles": "COc1cc(C2C3=C(Cc4cc5c(cc42)OCO5)C(=O)OC3)cc(OC)c1OC", "note": "(stereo not given)", "Potency": "0.186 µM (active)"}, {"smiles": "C=C1CC[C@@H](O[C@H]2C[C@@](O)([C@H](C)NC(=O)c3[nH]c(C)c(Cl)c3Cl)[C@H](O)[C@@H](C)O2)[C@@H]2C=C[C@H](C)C(/C(O)=C3/C(=O)[C@H](C(C)C)N([C@@H]4O[C@H](C)[C@H](OC(N)=O)[C@H](OC(C)=O)[C@@H]4OC)C3=O)[C@@H]12", "note": "(stereo not given in full)", "activity change, negative = cytotoxic": "-26.2% (inactive)"}, {"smiles": "C=C1C(=O)O[C@H]2[C@H]1CCC(C)=C1CC[C@@](C)(O)[C@@H]12", "activity change, negative = cytotoxic": "-19% (inactive)"}, {"smiles": "C/C(=C\\[C@@H](C)CC/C=C/CC/C=C/C(=O)O)[C@@H](O)[C@H](C)C(=O)CCCC1CC(=O)NC(=O)C1", "activity change, negative = cytotoxic": "-1.5% (inactive)"}, {"smiles": "CC[C@H]1[C@H](C)[C@H](c2cc(OC)c(OC)cc2OC)[C@@H](C)[C@H](c2cc(OC)c(OC)cc2OC)[C@@]12C=C(OC)C(=O)C=C2OC", "activity change, negative = cytotoxic": "4.52% (inactive)"}, {"smiles": "C[C@@]12CCC[C@@](C)(C(=O)OP(=O)(O)OC[C@H]3O[C@@H](n4cnc5c(N)ncnc54)[C@H](O)[C@@H]3O)[C@H]1C[C@@H](O)[C@@]13C[C@@H](CC[C@@H]21)[C@](C)(O)C3", "activity change, negative = cytotoxic": "5.41% (inactive)"}, {"smiles": "C/C=C1/C2=CCCN3C(=O)O[C@H]([C@H]1O)[C@H]23", "activity change, negative = cytotoxic": "8.09% (inactive)"}, {"smiles": "COc1ccc2[nH]c3c(c2c1)CCN1C[C@H]2C[C@@H](OC(=O)c4cc(OC)c(OC)c(OC)c4)[C@H](OC)[C@@H](OC)[C@H]2C[C@H]31", "activity change, negative = cytotoxic": "-29.5% (inactive)"}, {"smiles": "COc1ccc(-c2oc3cc(OC)cc(OC)c3c(=O)c2O)cc1", "activity change, negative = cytotoxic": "-2.27% (inactive)"}, {"smiles": "CO[C@@H](C[C@@H](C)[C@@H](O)/C=C/C=C/CNC(=O)C(C)(C)[C@H](O)\\C(C)=C/C=C\\C=C\\Cc1cnco1)[C@]1(O)[C@@H](C)C(=O)N(C)[C@@]12COC2=O", "activity change, negative = cytotoxic": "7.52% (inactive)"}]}]}
